According to the supplement of paper PMC6555819:

Key:
Assay in all cases: PBM binding z-score (relative to random genomic background probes); higher = stronger binding; sequences stand for … in GC…GCGATTGACAGCGTAGAATGAAGG
[1] = tested on: FXR:RXRa (NR concentration 270 nM, RXRa partner concentration 90 nM)
Summary of the method: (§1)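 Binding z-scores take random background probes as their reference. They come from custom Agilent 4×180K protein-binding microarrays incubated 1 h with ligand-free nuclear receptor dimers, with antibodies against each partner (one per run) detecting binding. Scanned fluorescence was regression-normalized.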

[2] = tested on: LXRa:RXRa (NR concentration 270 nM, RXRa partner concentration 90 nM)
Summary of the method: as §1

[3] = tested on: LXRa homodimer (NR concentration 270 nM)
Summary of the method: as §1

[4] = tested on: LXRb:RXRa (NR concentration 270 nM, RXRa partner concentration 90 nM)
Summary of the method: as §1

[5] = tested on: LXRb homodimer (NR concentration 270 nM)
Summary of the method: as §1

[6] = tested on: PPARa:RXRa (NR concentration 270 nM, RXRa partner concentration 90 nM)
Summary of the method: as §1

[7] = tested on: PPARg:RXRa (NR concentration 180 nM, RXRa partner concentration 90 nM)
Summary of the method: as §1

[8] = tested on: PPARg:RXRa 270nM:90nM, anti-RXR (NR concentration 270 nM, RXRa partner concentration 90 nM)
Summary of the method: as §1

[9] = tested on: PPARg:RXRa 30nM:10nM, anti-RXR (NR concentration 30 nM, RXRa partner concentration 10 nM)
Summary of the method: as §1

[10] = tested on: PPARg:RXRa 90nM:30nM, anti-RXR (NR concentration 90 nM, RXRa partner concentration 30 nM)
Summary of the method: as §1

| Sequence | PBM binding z-score [1] | PBM binding z-score [2] | PBM binding z-score [3] | PBM binding z-score [4] | PBM binding z-score [5] | PBM binding z-score [6] | PBM binding z-score [7] | PBM binding z-score [8] | PBM binding z-score [9] | PBM binding z-score [10] |
| --- | --- | --- | --- | --- | --- | --- | --- | --- | --- | --- |
| AGAATGAGGTTACCAAAGATAAGGGAAACGCTTG | 1.56 | 1.65 | -0.398 | 1.2 | -0.13 | 3.46 | 2.87 | 2.43 | 0.9 | 1.9 |
| ATCTCTAGGCAAGACTCAGTTCAGTGAAGAACGC | -0.14 | 0.0146 | -0.0156 | -0.438 | -0.221 | -0.499 | 0.011 | -0.156 | -0.193 | -0.262 |
| TAGCCTAGGTCATGCGGGCCAGTGTAGTGTCGGC | 3.71 | 2.88 | -0.0482 | 1.38 | -0.348 | 3.17 | 1.5 | 2.27 | -0.122 | 1.26 |
| TGAATGAGTTTAAAGATCAGGGAACGTGGCGTCG | -0.0413 | 0.111 | -0.578 | -0.0738 | 0.209 | 0.791 | 0.824 | 1.77 | 1.35 | 1.46 |
| GCATATAGCTAATACAAGGTGAAAGTCCGATTGT | -0.158 | -0.177 | 0.202 | -0.0693 | -0.0357 | 0.477 | 0.487 | 0.425 | -0.0371 | 0.33 |
| CCTACTGGGCCCAGGTCATTGATCAGTCAAAGCA | 1.37 | 1.52 | 0.696 | 1.88 | -0.506 | 2.17 | 0.602 | 1.4 | 0.0346 | 0.505 |
| CCTAGCAGGCCAATCTGGGTCACTCGAGGCTTGA | -0.0192 | 1.35 | -0.447 | 0.667 | -1 | 2.98 | 1.69 | 1.96 | 0.0407 | 1.13 |
| CGTCCAAGGTCAGAGAGGTCAGCGAATGCCGAGT | 6.38 | 5.44 | 3.27 | 4.32 | 0.249 | 5.09 | 4 | 4.67 | 0.981 | 3.07 |
| TAGCCTAGGTCATTCAGGGGCCATTATAGAAAGC | 4.21 | 4.32 | 1.34 | 3.81 | 1.44 | 3.96 | 2.32 | 2.45 | 0.349 | 1.57 |
| ATCTCTAGGGAACAAGTTCAGTGAAAGAGAGGAC | 0.199 | 0.374 | 0.318 | 0.32 | 0.577 | 0.667 | 0.723 | 1.08 | 0.126 | 0.728 |
| AGAAAGAGGGCACGCTGAGTTGATAGCAGAGTAG | 1.1 | 1.24 | -0.317 | 0.624 | -0.685 | 2.59 | 1.83 | 1.95 | 0.315 | 1.09 |
| TCTAGCAGGCCAGAGGGTCACTCAGGAGGTACGG | 1.25 | 1.15 | -0.544 | 0.792 | -1.23 | 2.35 | 1.43 | 2.66 | 2 | 2.55 |
| TCATATAGGTAAAAGTTGAAAGTCGGTGTGGTAA | 1.54 | 1.21 | 0.41 | 1.21 | -0.0163 | 4.24 | 7.51 | 7.35 | 7.31 | 8.17 |
| CTCGAAGGGTCGGTTGAGGTGAGTATACGGATAA | 2.14 | 0.689 | -0.0739 | 0.752 | -0.256 | 1.37 | 0.221 | 0.4 | 0.00814 | 0.0401 |
| TCTAGTTGGTCACGGCGGTCACACACGACGGGTA | 0.993 | 1.08 | 0.832 | 0.799 | 0.516 | 1.39 | 1.12 | 1.99 | 3.11 | 2.43 |
| ACAGACACGTGATGAAGGTAACTCAGGCTATCAT | 0.135 | 0.0254 | -0.272 | 0.133 | -0.0548 | -0.111 | 0.787 | -0.012 | 0.0893 | -0.0553 |
| AGAATGAGGTTATTGAGATCAGGGAATTGCGGTC | 2.32 | 1.71 | 0.125 | 1.34 | -0.146 | 2.79 | 1.67 | 2.07 | 0.258 | 1.31 |
| CATAGAGGGTCAGCTAGGCCAGAGTAGGGACGGC | 3.11 | 2.04 | -0.237 | 1.37 | 0.495 | 3.45 | 2.23 | 2.06 | 0.47 | 1.23 |
| GCTATTAGTTGAAAGGTCAACCGAATGATTCTCG | 5.42 | 6.07 | 4.71 | 5.26 | 1.55 | 5.77 | 7.71 | 6.96 | 6.56 | 7.52 |
| CGTCCAAGGTCAATGCTAGGTCAGCGAAAGCATT | 6.63 | 5.79 | 2.77 | 4.08 | 1.43 | 5.16 | 4.44 | 4.73 | 1.24 | 3.25 |
| CCTAGTTGGTCCAGGTCACACACGCTATAGGTAC | 1.93 | 2.22 | 1.52 | 2.41 | 0.771 | 2.58 | 1.47 | 1.46 | 0.532 | 1.01 |
| TCTAGTTGGCCACGGAGGTCACACACGACGGGTA | 2.71 | 2.79 | 1.39 | 3.2 | 0.0016 | 3.68 | 2.32 | 2.96 | 2.82 | 2.84 |

| Sequence | PBM binding z-score [1] | PBM binding z-score [2] | PBM binding z-score [3] | PBM binding z-score [4] | PBM binding z-score [5] | PBM binding z-score [6] | PBM binding z-score [7] | PBM binding z-score [8] | PBM binding z-score [9] | PBM binding z-score [10] |
| --- | --- | --- | --- | --- | --- | --- | --- | --- | --- | --- |
| CCTGCTAGGTCATGGACAGCTAATCTACAGTATG | 3.61 | 2.77 | -0.434 | 1.75 | -0.251 | 3.61 | 2.53 | 2.8 | 0.906 | 1.75 |
| ATCTCTAGGTAAGACGCAGTTCAGTGAAGAACGC | 0.238 | 0.0302 | 0.0448 | -0.176 | 0.151 | -0.0926 | 0.38 | 0.423 | 0.101 | 0.323 |
| TAGCCTAGCTCATGCGGGCCAGTATAGTGTCGGC | -2.69 | -1.21 | -0.957 | -1.4 | -1.43 | -1.23 | -0.395 | -1.21 | -0.899 | -0.925 |
| GGAACTAGGGCAAGTTGATAGCAGAGTTTGATGG | 0.0855 | 0.0269 | 0.0494 | -0.0975 | -0.374 | 2.15 | 3.63 | 3.21 | 1.12 | 2.57 |
| TCTTGTTGATCAATAGAGGTTAAGAAAGTGCGCT | 0.549 | 3.17 | 0.564 | 2.1 | 0.134 | 2.02 | -0.0546 | 1.87 | 2.82 | 2.46 |
| GCTGCTAGGTCAACTGACGGTCAGCTAAAGCTCG | 4.79 | 3.96 | 1.36 | 2.5 | 0.152 | 3.92 | 2.88 | 3.37 | 0.824 | 2.14 |
| GCAGACAGGTCAAACGCAGGTAACTCAGGGTGGC | 6.46 | 4.96 | 1.47 | 3.62 | 0.592 | 5.06 | 3.15 | 3.59 | 0.933 | 2.14 |
| TAGCCTAGGTCATGCCGGCCAGTATAGTGTCGGC | 3.44 | 2.68 | 0.0179 | 1.57 | -0.0168 | 3.07 | 1.99 | 2.08 | 0.0348 | 1.34 |
| TGAATGAGCTTAAAGATCAGGGAACGTGGCGTCG | -0.0785 | -0.405 | -0.642 | -0.65 | -0.626 | -0.428 | 0.39 | 0.417 | -0.0177 | 0.152 |
| CCTCTTAGTTGACCATAAGGGCAACCGAAGCTCG | 0.875 | 0.419 | 0.345 | 0.647 | 0.541 | 0.868 | 0.219 | 0.342 | -0.34 | 0.305 |
| CGAACTAGGCCATCCAGGACAGTGAATACATTGA | -0.177 | -0.379 | -0.0398 | -0.306 | -0.512 | 1.64 | 2.39 | 1.71 | 0.404 | 1.19 |
| CCGAATGGGGCAAGGTTACCATAACGCACAGCCA | 0.248 | 0.895 | -0.0673 | 0.899 | -0.855 | 1.48 | 1.51 | 1.71 | 0.272 | 1.08 |
| CAAACTATGTCACGAAAGGTCAAAGTCGAATGAC | 5.77 | 6.78 | 6.81 | 6.18 | 2.79 | 6.44 | 6.17 | 5.88 | 3.01 | 4.94 |
| CCTTACGGGTCAAAGTTATAGCACGGGTGGTACG | 6.21 | 3.95 | 0.182 | 3.42 | 0.711 | 5.06 | 5.04 | 5.46 | 2.56 | 4.63 |
| ACTTACTGGTCAACGAGGTTATAGCACGCGTATA | 1.24 | 1.44 | 0.897 | 1.62 | 0.859 | 1.88 | 1.04 | 1.16 | 1.29 | 1.29 |
| AGAGTGAGGTTATACGTAGATCAGGGAAGAAAGT | 2.32 | 2.18 | 0.433 | 2.06 | 0.71 | 2.91 | 1.11 | 1.19 | 0.329 | 0.849 |
| GCTTACGGGTCAAAGGTTTTAGCATGAATAGAAT | 6.63 | 4.06 | 0.0126 | 4.17 | 0.372 | 5.95 | 9.13 | 7.88 | 6.54 | 8.43 |
| GGAACGAGGGCAAGTTGGTAGCAGAGTTTGATGG | 0.88 | 0.565 | -0.29 | 0.202 | -0.428 | 1.58 | 0.752 | 0.875 | -0.334 | 0.0314 |
| CGACCAAGGTCAGAGAGGTCAGTGAATGCCGAGT | 6 | 4.97 | 2.61 | 4.23 | -0.0164 | 4.64 | 3.68 | 4.21 | 1.11 | 2.69 |
| TCTAGCAGGCAAGAGGGTCACTCAAGAGGTACGG | 0.555 | 0.86 | -0.678 | 1.18 | -1.24 | 2.25 | 1.01 | 1.76 | 1.7 | 1.82 |
| CCGAATGGGGCAGAAAGGTTACCATACCATCCGG | 0.445 | 0.679 | 0.189 | 0.904 | -0.832 | 2.53 | 2.67 | 4.16 | 2.22 | 3.95 |
| TAGCCTAGGTCATGAGCCAGTATACCACGCGAAC | 4.38 | 3.4 | 0.262 | 2.43 | 0.0464 | 3.93 | 3.35 | 2.98 | 0.892 | 2.05 |
